Here are results for 17 molecules from PubChem BioAssay (NCATS).

Activity calls are given as the source filed them. The call rests on the fitted dose curve; in most records, active means well fitted curve in the direction sought with a large enough effect; inconclusive means small, poorly fitted or top-dose-only effect, or another doubt; inactive means no such curve, though single readings can be large or run the other way.

A short description of this test: Validation qHTS assay for inhibitors of Activation Induced Cytidine Deaminase (AID): UDG Counterscreen signal (AID 1347427). The note with it: biochemical UDG counterscreen, fluorescence signal; series mostly up to 115 µM. The source says: Assay Provider (PI) Patricia Gearhart Ph.D.
National Institute on Aging
National Institute of Health (NIH), Bethesda, MD
Assay Provider (PI) Rahul Kohli Ph.D.
Perelman School of Medicine
University of Pennsylvania, Philadelphia, PA
Activation-Induced Deaminase (AID) is a cytosine deaminase which converts cytosine into uracil within stretches of ssDNA. The presence of uracil in DNA initiates a cascade of mutagenic DNA repair to introduce point mutations and DNA double strand breaks. Specific targeting of AID to the immunoglobulin heavy chain loci (Igh) promotes mutagenesis in the antibody variable region for somatic hypermutation (SHM) or switch regions leading to class switch recombination (CSR). However, AID also plays a role in accumulating unnecessary mutations across the genome. Mis-targeting of AID results in the initiation of tumor development and leads to greater drug resistance among cancer cells when continually expressed. To identify an AID inhibitor, a small molecule library will be screened in collaboration with NCATS core facility at NIH. To confirm biological function, inhibitors will be examined in an in vitro murine B-cell activation assay and subsequent secondary validation screens. Top molecules will be further screened to identify inhibitory efficacy against a wild type primary splenocytes assay. Using these approaches, we hope to identify a small molecule with great efficacy and low toxicity for use as a molecular probe to further characterize AID's intricacies, or even as a therapeutic.
A FRET based analysis of cytosine deamination, was developed to identify potential inhibitors of AID catalytic activity. This screen has two signal output, Read 1 evaluates the AID inhibition response. The second readout (Read 2) evaluates UDG response and is uses as a counterscreen to exclude false positive inhibitors. Inhibition in AID and inactivity in the UDG signal is the desired outcome for this assay.
SEQUENCE No. (e.g., 1, 2, 3, etc.); […] (e.g., Cells, Incubation, Reagent, etc.); VALUE; DESCRIPTION
1a; Reagent; 3 uL; [4/3x] 1 uM AID/2.67 U/mL UDG
1b; Reagent; 3 uL; 2 U/mL UDG
1c; Reagent; 3 uL; 1 uM AID
2a; Compound; 46 nL; Follow-up plates (0.64 uM - 10 mM)
2b; Control; 46 nL; ATA ([…] - 10 mM)
3; Time; 10 min; incubation at room temperature
5; Time; 4 hr; incubation at room temperature
6; Reagent; 4 uL; [2x] 250 mM NaOH
7; Time; 15 sec; centrifuge at 1000 rpm
8; Time; 30 min; incubation at room temperature
9a; Detection; fluorescence (Read 1: AID); EnVision (PerkinElmer) plate reader, 540 excitation and 590 emission filters
9b; Detection; fluorescence (Read 2: UDG); EnVision (PerkinElmer) plate reader, 560 excitation and 665 emission filters
NOTES (numbers refer to sequence above)
1a; Reagents were dispensed in a medium-binding black solid-bottom Greiner plates (789176F) using a BioRptr liquid dispenser. Dispense 3 uL of [4/3x] 1 uM AID (provided by Kohli lab) and [4/3x] 2 U/mL UDG (NEB M0280L) into columns 1, 2, 5 to 48.
1b; Dispense 3 uL of [4/3x] 2 U/mL UDG into column 3.
1c; Dispense 3 uL of [4/3x] 1 uM AID into column 4.
2b; 10 mM Aurintricarboxylic Acid (Sigma A1895) (ATA, 8-point, n = 2, 1:2.5 dilution in column 2) double pin-transferred (Dip Factor = 2) using the Kalypsys (Wako USA) pintool equipped with a 1536 pinhead for a [final] range of 186 nM - 114 uM.
3; Room temperature incubation.
4; Dispense 1 uL of substrate mixture from the Kohli lab [4x] […] DJC20 and [4x] 250 nM DJC23 into columns 1 to 48 .
5; Room temperature incubation.
6; Dispense 4 uL of substrate mixture [2x] 250 mM NaOH into columns 1 to 48.
7; Centrifugation step to remove bubbles.
8; Room temperature incubation
9a; Fluorescence signal (column label AID) was read using the EnVision plate reader. Excitation filter = 540(8) nm, barcode = 311; Emission filter = 590(20) nm, barcode = 217; Mirror = D555, barcode = 405.
9b; Fluorescence signal (column label UDG) was read using the EnVision plate reader. […]
For the molecule `O=C1NC(c2cccc([N+](=O)[O-])c2)=CCN1c1ccccc1O`, the result was inactive.

For `Brc1ccc([C@H]2CN3CCSC3=N2)cc1`, the molecule was called inactive.

`CN(C)c1cc2c(Nc3ccc4c(cnn4Cc4ccccc4)c3)ncnc2cn1`: the call was inactive.

With `COC(=O)C1=CO[C@@H](O)[C@@H]2C(CO)=CC[C@H]12`, the molecule was called inactive.

`CC(C)N(CCC(=O)c1ccc2ccccc2c1)Cc1ccccc1`: the call was inactive.

Regarding `Clc1ccc2c(c1)N=C(N1CCNCC1)c1ccccc1N2`, the call was inactive.

With `O=[N+]([O-])c1ccc(-c2nc(-c3ccc(F)cc3)c(-c3ccncc3)[nH]2)cc1`, the call was inactive.

Turning to `C[N+](C)(C)CCO`, the outcome was inactive.

On to `COc1ccccc1N1CCN(CCN2C(=O)CC3(CCCC3)CC2=O)CC1`, for which the call was inactive.

Turning to `N[C@@H](Cn1ccc(=O)c(O)c1)C(=O)O`, the call was inactive.

As to `CCN(CC)CCNC(=O)c1ccc(NS(C)(=O)=O)cc1`, the outcome was inactive.

For the molecule `Nc1ncnc2n[nH]c(Nc3ccc(F)cc3)c12`, the outcome was inactive.

Take `O=C1NC(=O)/C(=C/c2ccc3c(c2)OC(F)(F)O3)S1`: the outcome was inactive.

Consider `Cc1nn(-c2ccccc2)c(C)c1/C=N/N1CCN(Cc2ccccc2)CC1`, for which the outcome was inactive.

Consider `COc1cccc2c1[C@@H]1CN(CCCCn3c(=O)[nH]c4c(sc5ncc(-c6ccccc6)nc54)c3=O)C[C@@H]1CO2`, for which the outcome was inactive.

`Cn1cnc2c(NCc3ccccc3)nc(NCCO)nc21`: the molecule was classed as inactive.

For `NC(N)=NCCCCN=C(N)N`, the call was inactive.
